# Reference: PubChem BioAssay (EPA / NIEHS)
# Results filed as inconclusive are left out. Calls of active or inactive are those of the source. The calls were made as follows, unless noted: active = hit-call score of the fitted dose curve at least 0.9, where 1 is the maximum; inconclusive = response in the unintended direction; inactive = score below 0.9.
# Key:
# [1] = test system: zebrafish Estrogen Receptor (ER2a), gene 317734; assay: ATG_zfER2a_XSP2: Attagene TRANS-FACTORIAL Multi-Species (XSP2) HepG2 Assay for zebrafish Estrogen Receptor (ER2a) (AID 2283818);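 also: hits raise reporter mRNA so AC50 reflects activation of zebrafish ER2a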
# Procedure, shortened: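 Multiplexed trans-reporter readout: RT-PCR then capillary electrophoresis of reporter transcripts after 24 h compound treatment. Human HepG2 carries transfected zebrafish ER2a-Gal4 chimera; 3 nM 6-alpha-fluorotestosterone plus 1.5 nM norgestrel present. Induction scored against DMSO.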
# [2] = test system: frog Estrogen Receptor (ER), gene 398734; assay: ATG_frER1_XSP2: Attagene TRANS-FACTORIAL Multi-Species (XSP2) HepG2 Assay for frog Estrogen Receptor (ER) (AID 2283821);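 also: hits raise reporter mRNA above DMSO baseline so potency means agonist or activator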
# Procedure, shortened: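 HepG2 cells transiently transfected with multiplexed GAL4-UAS reporter units expressing chimeric NR-Gal4 proteins (TRANS format) were dosed for 24 h. Reporter mRNA was quantified by RT-PCR, FAM primer extension, HpaI digestion and capillary electrophoresis; gain of signal relative to DMSO.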
# [3] = ATG_M_19_XSP2: Attagene TRANS-FACTORIAL Multi-Species (XSP2) HepG2 Assay for M32 Transcription Factor (Internal Marker) (AID 2283822)
# Procedure, shortened: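 Internal background marker in a multi-species nuclear receptor TRANS panel: transfected HepG2 cells exposed 24 h, with 3 nM 6-alpha-fluorotestosterone and 1.5 nM norgestrel present. Readout is RT-PCR of reporter transcripts resolved by capillary electrophoresis, gain-of-signal versus DMSO.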
# [4] = test system: zebrafish Estrogen Receptor (ER2b), gene 317733; assay: ATG_zfER2b_XSP2: Attagene TRANS-FACTORIAL Multi-Species (XSP2) HepG2 Assay for zebrafish Estrogen Receptor (ER2b) (AID 2283823);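 also: fitted upward as reporter gain over DMSO so potency reflects activation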
# Procedure, shortened: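 In this multiplexed trans-activation format, HepG2 cells expressing exogenous NR-Gal4 fusions drive GAL4-UAS reporters. Exposure lasts 24 h, and reporter mRNA induction is read by RT-PCR with capillary electrophoresis detection.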
# [5] = target: Estrogen receptor (Homo sapiens) (UniProt P03372); assay: ATG_hERa_XSP2: Attagene TRANS-FACTORIAL Multi-Species (XSP2) HepG2 Assay for human Estrogen Receptor (ERa) (AID 2283827)
# Chain of Estrogen receptor (Homo sapiens) (P03372 whole entry, looked up, the tested form may be a part): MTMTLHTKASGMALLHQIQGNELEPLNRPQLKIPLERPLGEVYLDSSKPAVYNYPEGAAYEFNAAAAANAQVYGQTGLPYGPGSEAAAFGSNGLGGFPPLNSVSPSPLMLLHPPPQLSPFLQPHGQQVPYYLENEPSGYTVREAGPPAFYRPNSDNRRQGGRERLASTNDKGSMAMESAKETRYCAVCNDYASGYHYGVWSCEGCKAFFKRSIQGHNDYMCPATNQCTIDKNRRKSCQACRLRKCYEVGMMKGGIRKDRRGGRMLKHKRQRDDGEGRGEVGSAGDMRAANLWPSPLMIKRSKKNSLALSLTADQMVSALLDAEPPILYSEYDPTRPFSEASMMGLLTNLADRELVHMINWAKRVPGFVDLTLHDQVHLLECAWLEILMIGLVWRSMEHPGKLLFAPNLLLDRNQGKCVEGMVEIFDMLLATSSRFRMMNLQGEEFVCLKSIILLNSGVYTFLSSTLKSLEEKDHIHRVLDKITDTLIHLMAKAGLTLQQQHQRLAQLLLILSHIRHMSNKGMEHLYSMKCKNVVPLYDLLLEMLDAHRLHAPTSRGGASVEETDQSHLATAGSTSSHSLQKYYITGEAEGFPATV
# Procedure, shortened: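 Trans-activation of exogenous human ERa-Gal4 chimera read in HepG2 as reporter transcript after 24 h exposure; medium included 3 nM 6-alpha-fluorotestosterone and 1.5 nM norgestrel. Quantified by RT-PCR with capillary electrophoresis, positive-direction fitting against DMSO.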
# [6] = target: Peroxisome proliferator-activated receptor gamma (Homo sapiens) (UniProt P37231); assay: ATG_hPPARg_XSP2: Attagene TRANS-FACTORIAL Multi-Species (XSP2) HepG2 Assay for human Peroxisome Proliferator-activated Receptor gamma (PPARg) (AID 2283829);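 also: actives raise reporter mRNA above DMSO so AC50 reflects PPARg activation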
# Chain of Peroxisome proliferator-activated receptor gamma (Homo sapiens) (P37231 whole entry, looked up, the tested form may be a part): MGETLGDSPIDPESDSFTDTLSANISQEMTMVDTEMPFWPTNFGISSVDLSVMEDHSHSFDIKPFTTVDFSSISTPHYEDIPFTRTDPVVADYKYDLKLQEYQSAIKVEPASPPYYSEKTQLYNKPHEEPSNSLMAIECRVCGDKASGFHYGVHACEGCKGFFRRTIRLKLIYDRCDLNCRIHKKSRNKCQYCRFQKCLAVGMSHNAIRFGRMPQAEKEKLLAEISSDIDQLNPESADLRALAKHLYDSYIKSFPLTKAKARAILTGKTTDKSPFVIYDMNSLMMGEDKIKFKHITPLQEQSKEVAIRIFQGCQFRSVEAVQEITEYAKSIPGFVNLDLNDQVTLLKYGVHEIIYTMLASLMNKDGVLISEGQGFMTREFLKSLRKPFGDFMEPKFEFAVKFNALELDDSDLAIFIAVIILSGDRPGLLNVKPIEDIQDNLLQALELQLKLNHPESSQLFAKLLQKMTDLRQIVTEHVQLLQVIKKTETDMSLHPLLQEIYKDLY
# Procedure, shortened: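 Multiplexed transactivation in transfected HepG2 liver cells. Gal4-chimeric receptor activity reported as induced reporter transcript after 24 h.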
# [7] = target: mouse Peroxisome Proliferator-activated Receptor gamma (PPARg), Pparg (gene 19016) (UniProt P37238); assay: ATG_mPPARg_XSP2: Attagene TRANS-FACTORIAL Multi-Species (XSP2) HepG2 Assay for mouse Peroxisome Proliferator-activated Receptor gamma (PPARg) (AID 2283830);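 also: hits are gains in reporter mRNA above DMSO so AC50 marks activation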
# Chain of mouse Peroxisome Proliferator-activated Receptor gamma (PPARg), Pparg (gene 19016) (P37238 whole entry, looked up, the tested form may be a part): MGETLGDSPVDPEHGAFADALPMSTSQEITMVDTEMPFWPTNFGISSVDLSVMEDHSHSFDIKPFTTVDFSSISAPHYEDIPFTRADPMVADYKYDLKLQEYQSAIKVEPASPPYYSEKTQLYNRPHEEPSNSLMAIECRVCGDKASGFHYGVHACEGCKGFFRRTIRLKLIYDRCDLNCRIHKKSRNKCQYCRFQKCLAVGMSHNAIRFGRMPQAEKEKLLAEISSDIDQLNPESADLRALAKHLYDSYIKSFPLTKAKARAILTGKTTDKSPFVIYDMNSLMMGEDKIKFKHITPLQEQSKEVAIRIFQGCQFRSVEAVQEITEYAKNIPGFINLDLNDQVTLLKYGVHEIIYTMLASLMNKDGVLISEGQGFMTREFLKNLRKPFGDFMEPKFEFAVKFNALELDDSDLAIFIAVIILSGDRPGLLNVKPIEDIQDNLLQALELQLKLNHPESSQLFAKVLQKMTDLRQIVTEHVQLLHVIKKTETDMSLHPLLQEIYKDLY
# Procedure, shortened: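 Multiplexed TRANS reporter readout: after 24 h chemical exposure of transfected HepG2 cells (with 3 nM 6-alpha-fluorotestosterone, 1.5 nM norgestrel present), RNA reverse-transcribed, amplified, 6-FAM-labelled and resolved by capillary electrophoresis; mouse PPARg-Gal4 induction scored against DMSO.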
# [8] = target: Nuclear receptor subfamily 1 group I member 2 (Mus musculus) (UniProt O54915); assay: ATG_mPXR_XSP2: Attagene TRANS-FACTORIAL Multi-Species (XSP1) HepG2 Assay for mouse Pregnane X Receptor (PXR) (AID 2283831)
# Chain of Nuclear receptor subfamily 1 group I member 2 (Mus musculus) (O54915 whole entry, looked up, the tested form may be a part): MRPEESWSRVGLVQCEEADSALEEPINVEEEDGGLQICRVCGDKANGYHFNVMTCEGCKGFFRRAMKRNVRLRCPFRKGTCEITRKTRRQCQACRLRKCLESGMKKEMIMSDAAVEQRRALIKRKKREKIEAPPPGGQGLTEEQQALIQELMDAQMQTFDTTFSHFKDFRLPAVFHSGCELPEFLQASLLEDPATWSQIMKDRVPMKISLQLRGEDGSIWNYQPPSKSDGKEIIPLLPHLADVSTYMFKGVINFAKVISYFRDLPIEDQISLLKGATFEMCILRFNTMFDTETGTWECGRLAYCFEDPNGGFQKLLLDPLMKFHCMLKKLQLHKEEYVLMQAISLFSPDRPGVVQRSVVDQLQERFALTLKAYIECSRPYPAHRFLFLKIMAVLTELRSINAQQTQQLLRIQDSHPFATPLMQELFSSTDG
# Procedure, shortened: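 Human liver HepG2 cells expressing exogenous receptor-GAL4 chimeras were exposed to test chemicals for 24 h. Induction of reporter mRNA was scored as gain of fluorescence signal over DMSO controls.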
# [9] = test system: zebrafish Peroxisome Proliferator-activated Receptor gamma (PPARg), gene 557037; assay: ATG_zfPPARg_XSP2: Attagene TRANS-FACTORIAL Multi-Species (XSP2) HepG2 Assay for zebrafish Peroxisome Proliferator-activated Receptor gamma (PPARg) (AID 2283833);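 also: reporter mRNA from a zebrafish PPARg GAL4 chimera measured by RT-PCR and capillary electrophoresis; actives increase reporter signal over DMSO so AC50 reflects activation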
# Procedure, shortened: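 Cell-based transactivation of a chimeric zebrafish PPARg-GAL4 receptor was assessed in transiently transfected HepG2 cells after 24 h of treatment. Reporter mRNA induction, detected fluorescently after RT-PCR, was analysed in the positive direction against DMSO.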
# [10] = test system: turtle Thyroid Hormone Receptor, alpha (TRa), gene 101949057; assay: ATG_trTRa_XSP2: Attagene TRANS-FACTORIAL Multi-Species (XSP1) HepG2 Assay for turtle Thyroid Hormone Receptor, alpha (TRa) (AID 2283834);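 also: hits raise reporter mRNA over the DMSO baseline so AC50 marks activators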
# Procedure, shortened: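 Gain-of-signal reporter transcription measured in transiently transfected HepG2 at 24 h post-dose. Fluorescent RT-PCR products were resolved by capillary electrophoresis and compared with DMSO vehicle.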
# [11] = target: human Thyroid hormone Receptor alpha (TRa), THRA (gene 7067) (UniProt P10827); assay: ATG_hTRa_XSP2: Attagene TRANS-FACTORIAL Multi-Species (XSP2) HepG2 Assay for human Thyroid hormone Receptor alpha (TRa) (AID 2283838)
# Chain of human Thyroid hormone Receptor alpha (TRa), THRA (gene 7067) (P10827 whole entry, looked up, the tested form may be a part): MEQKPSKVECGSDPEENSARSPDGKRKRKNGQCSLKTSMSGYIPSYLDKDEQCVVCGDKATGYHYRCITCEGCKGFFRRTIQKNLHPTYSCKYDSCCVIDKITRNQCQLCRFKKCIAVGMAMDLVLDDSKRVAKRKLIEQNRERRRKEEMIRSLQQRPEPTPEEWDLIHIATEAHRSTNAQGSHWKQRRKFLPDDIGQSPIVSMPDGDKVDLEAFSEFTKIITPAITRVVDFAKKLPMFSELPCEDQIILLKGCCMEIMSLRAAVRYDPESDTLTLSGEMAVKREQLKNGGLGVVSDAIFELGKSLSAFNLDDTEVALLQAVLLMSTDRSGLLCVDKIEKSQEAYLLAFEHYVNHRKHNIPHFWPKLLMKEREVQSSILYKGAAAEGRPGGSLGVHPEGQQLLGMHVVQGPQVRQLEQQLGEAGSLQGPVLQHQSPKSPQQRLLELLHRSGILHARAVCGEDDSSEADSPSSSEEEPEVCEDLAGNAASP
# Procedure, shortened: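 Gain-of-signal in reporter mRNA, relative to DMSO, after 24 h dosing of transfected HepG2; quantitation by RT-PCR fragment analysis on capillary electrophoresis.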
# [12] = target: human Thyroid hormone Receptor beta (TRb), THRB (gene 7068) (UniProt P10828); assay: ATG_hTRb_XSP2: Attagene TRANS-FACTORIAL Multi-Species (XSP2) HepG2 Assay for human Thyroid hormone Receptor beta (TRb) (AID 2283840);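 also: actives raise reporter mRNA so potency reflects agonist-like gain of signal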
# Chain of human Thyroid hormone Receptor beta (TRb), THRB (gene 7068) (P10828 whole entry, looked up, the tested form may be a part): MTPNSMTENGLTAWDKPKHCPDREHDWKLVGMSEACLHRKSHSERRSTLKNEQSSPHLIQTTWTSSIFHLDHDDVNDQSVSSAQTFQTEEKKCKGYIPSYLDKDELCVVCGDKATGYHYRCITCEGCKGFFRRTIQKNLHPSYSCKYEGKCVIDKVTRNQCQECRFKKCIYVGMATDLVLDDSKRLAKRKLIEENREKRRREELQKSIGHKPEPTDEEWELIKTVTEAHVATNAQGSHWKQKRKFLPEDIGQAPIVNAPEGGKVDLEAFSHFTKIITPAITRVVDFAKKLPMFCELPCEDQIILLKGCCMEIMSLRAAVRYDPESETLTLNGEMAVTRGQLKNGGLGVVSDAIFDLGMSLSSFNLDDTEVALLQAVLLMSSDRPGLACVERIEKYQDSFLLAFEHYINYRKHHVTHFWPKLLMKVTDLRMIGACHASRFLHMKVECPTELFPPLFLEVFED
# Procedure, shortened: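 In this cell-based multiplex, HepG2 liver cells carrying transfected GAL4-UAS reporter constructs are exposed to chemical for 24 hours, then reporter transcripts are measured by RT-PCR with capillary electrophoresis, scored as gain of signal against DMSO.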
# [13] = CPHEA_Stoker_NIS_Cytotoxicity: Cytotoxicity Assessment for CPHEA's Radioactive Iodide Uptake (RAIU) Assay for Sodium/Iodide Symporter (NIS) Inhibition, Stoker and Laws Labs (AID 2283897);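 as to AC50: active means loss of ATP signal versus DMSO meaning cytotoxicity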
# Procedure, shortened: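 Viability in hNIS-HEK293T-EPA cells is scored as a drop in luciferase-detected ATP following 2-hour room-temperature exposure (0.001–100uM; triplicate wells, three cell passages), with DMSO as negative control.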
# [14] = ATG_M_61_XSP2: Attagene TRANS-FACTORIAL Multi-Species (XSP2) HepG2 Assay for M61 Transcription Factor (Internal Marker) (AID 2283835; active = hit-call score of the fitted dose curve at least 0.9, where 1 is the maximum; inactive = score below 0.9;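 also: active means a rise in signal above the DMSO baseline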)
# Procedure, shortened: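 Internal background marker, read as RT-PCR/capillary-electrophoresis reporter mRNA 24 h post-dose in transiently transfected HepG2 cells. Androgen receptor stimulated with 3 nM 6-alpha-fluorotestosterone plus 1.5 nM norgestrel; gain of signal versus DMSO analysed.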
# [15] = target: zebrafish Thyroid Hormone Receptor beta (TRb), thrb (gene 30607) (UniProt Q9PVE4); assay: ATG_zfTRb_XSP2: Attagene TRANS-FACTORIAL Multi-Species (XSP1) HepG2 Assay for zebrafish Thyroid Hormone Receptor beta (TRb) (AID 2283836)
# Chain of zebrafish Thyroid Hormone Receptor beta (TRb), thrb (gene 30607) (Q9PVE4 whole entry, looked up): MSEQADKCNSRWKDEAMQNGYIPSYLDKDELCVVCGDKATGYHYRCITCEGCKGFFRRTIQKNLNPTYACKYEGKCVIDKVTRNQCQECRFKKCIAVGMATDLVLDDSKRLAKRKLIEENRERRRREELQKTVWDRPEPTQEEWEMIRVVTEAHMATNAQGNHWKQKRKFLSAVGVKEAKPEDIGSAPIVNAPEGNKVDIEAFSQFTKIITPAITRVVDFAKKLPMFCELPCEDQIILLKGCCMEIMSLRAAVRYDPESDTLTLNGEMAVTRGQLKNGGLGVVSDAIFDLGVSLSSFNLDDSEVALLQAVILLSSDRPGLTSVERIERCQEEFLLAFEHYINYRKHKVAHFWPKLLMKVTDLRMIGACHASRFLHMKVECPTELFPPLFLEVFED
# Procedure, shortened: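 Multiplexed trans-activation in HepG2 cells, 24 h treatment, with reporter mRNA read by RT-PCR and capillary electrophoresis. Gain-of-signal against DMSO.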
# [16] = ATG_M_32_XSP2: Attagene TRANS-FACTORIAL Multi-Species (XSP2) HepG2 Assay for M19 Transcription Factor (Internal Marker) (AID 2283826)
# Procedure, shortened: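 Total RNA is taken from compound-treated HepG2 cells after 24 h and reverse-transcribed; reporter cDNA is PCR-amplified, end-labelled with 6-FAM, digested with HpaI for 2h at 37 C and sized by capillary electrophoresis. Activity is fitted in the positive direction against DMSO.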
# [17] = test system: frog Estrogen Receptor (ER2), gene 100174814; assay: ATG_frER2_XSP2: Attagene TRANS-FACTORIAL Multi-Species (XSP2) HepG2 Assay for frog Estrogen Receptor (ER2) (AID 2283828)
# Procedure, shortened: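 Read-out: reporter transcript levels by RT-PCR with 6-FAM primer extension, HpaI digestion and capillary electrophoresis, scored as induction over DMSO control. Transfected HepG2 carrying Xenopus ER2–GAL4 chimera; compounds incubated 24 h.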
# [18] = test system: chicken Androgen Receptor (AR), gene 422165; assay: ATG_chAR_XSP2: Attagene TRANS-FACTORIAL Multi-Species (XSP2) HepG2 Assay for chicken Androgen Receptor (AR) (AID 2283819);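 also: hits raise reporter mRNA above DMSO so potency is for activation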
# Procedure, shortened: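 Readout is reporter mRNA induction via RT-PCR/capillary electrophoresis after 24 h chemical exposure, positive direction relative to DMSO. Transiently transfected HepG2 express chimeric chicken AR–GAL4; AR stimulated by 3 nM 6-alpha-fluorotestosterone and 1.5 nM norgestrel.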
# [19] = test system: zebrafish Androgen Receptor (AR), gene 100005148; assay: ATG_zfAR_XSP2: Attagene TRANS-FACTORIAL Multi-Species (XSP2) HepG2 Assay for zebrafish Androgen Receptor (AR) (AID 2283825);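 also: hits raise reporter mRNA above DMSO so AC50 reflects agonist-type gain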
# Procedure, shortened: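 After 24 h compound exposure in medium with 3 nM 6-alpha-fluorotestosterone plus 1.5 nM norgestrel, HepG2 cells carrying zebrafish AR–GAL4 reporter constructs were assessed for reporter mRNA gain by RT-PCR and capillary electrophoresis.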
compound,measurement,setting,value
CON(C)C(=O)Nc1ccc(Cl)c(Cl)c1,outcome,[1],inactive
same,outcome,[2],inactive
same,outcome,[3],inactive
same,outcome,[4],inactive
same,outcome,[5],inactive
same,AC50,[6],161 µM (active)
same,outcome,[7],inactive
same,AC50,[8],5.69 µM (active)
same,outcome,[9],inactive
same,outcome,[10],inactive
same,outcome,[11],inactive
same,outcome,[12],inactive
same,outcome,[13],inactive
Cc1c(F)c(F)c(COC(=O)C2C(/C=C(\Cl)C(F)(F)F)C2(C)C)c(F)c1F (stereo not drawn),outcome,[13],inactive
CCCCC(CC)COC(=O)c1ccccc1C(=O)OCC(CC)CCCC (stereo not drawn),outcome,[2],inactive
same,AC50,[4],8.7 µM (active)
same,outcome,[5],inactive
same,AC50,[6],34.5 µM (active)
same,AC50,[7],9.14 µM (active)
same,AC50,[8],0.342 µM (active)
same,outcome,[10],inactive
same,outcome,[14],inactive
same,outcome,[15],inactive
same,outcome,[11],inactive
same,outcome,[12],inactive
C=CCC1=C(C)[C@@H](OC(=O)[C@@H]2[C@@H](C=C(C)C)C2(C)C)CC1=O,outcome,[13],inactive
CN(C)C(=S)SSC(=S)N(C)C,outcome,[13],inactive
CCCCNC(=O)OCC#CI,outcome,[2],inactive
same,AC50,[4],26.2 µM (active)
same,outcome,[16],inactive
same,outcome,[17],inactive
same,AC50,[6],10.6 µM (active)
same,AC50,[7],25.6 µM (active)
same,outcome,[8],inactive
same,outcome,[9],inactive
same,AC50,[10],25.5 µM (active)
same,outcome,[14],inactive
same,outcome,[11],inactive
same,outcome,[13],inactive
N#Cc1cc(Br)c(O)c(Br)c1,outcome,[13],inactive
COc1ccc(C(c2ccc(OC)cc2)C(Cl)(Cl)Cl)cc1,outcome,[1],inactive
same,outcome,[18],inactive
same,AC50,[2],8.82 µM (active)
same,AC50,[4],8.65 µM (active)
same,outcome,[16],inactive
same,AC50,[5],12.1 µM (active)
same,AC50,[17],99.5 µM (active)
same,outcome,[6],inactive
same,outcome,[7],inactive
same,AC50,[8],27.8 µM (active)
same,outcome,[9],inactive
same,outcome,[10],inactive
same,outcome,[14],inactive
same,outcome,[15],inactive
same,outcome,[11],inactive
same,outcome,[13],inactive
CCCN(CCC)c1c([N+](=O)[O-])cc(S(N)(=O)=O)cc1[N+](=O)[O-],outcome,[1],inactive
same,outcome,[2],inactive
same,AC50,[4],40.4 µM (active)
same,AC50,[5],4 µM (active)
same,AC50,[17],22.4 µM (active)
same,outcome,[6],inactive
same,outcome,[7],inactive
same,outcome,[9],inactive
same,outcome,[14],inactive
same,outcome,[15],inactive
same,outcome,[12],inactive
same,outcome,[13],inactive
COc1nc(NC(C)C)nc(NC(C)C)n1,outcome,[13],inactive
CO/C=C(/C(=O)OC)c1ccccc1Oc1cc(Oc2ccccc2C#N)ncn1,outcome,[4],inactive
same,outcome,[19],inactive
same,outcome,[6],inactive
same,AC50,[8],0.545 µM (active)
same,outcome,[9],inactive
same,outcome,[10],inactive
same,outcome,[14],inactive
same,outcome,[15],inactive
same,outcome,[12],inactive
C=CC1(C)OC(=O)N(c2cc(Cl)cc(Cl)c2)C1=O (stereo not drawn),outcome,[1],inactive
same,outcome,[2],inactive
same,AC50,[4],142 µM (active)
same,outcome,[16],inactive
same,AC50,[5],3.58 µM (active)
same,outcome,[17],inactive
same,AC50,[6],36.6 µM (active)
same,AC50,[7],29.5 µM (active)
same,AC50,[8],31.2 µM (active)
same,outcome,[9],inactive
same,outcome,[10],inactive
same,outcome,[14],inactive
same,outcome,[15],inactive
same,AC50,[11],100 µM (active)
same,outcome,[12],inactive
same,outcome,[13],inactive
CS/C(C)=N/OC(=O)N(C)SN(C)C(=O)O/N=C(\C)SC,outcome,[13],inactive
N#CC(CCc1ccc(Cl)cc1)(Cn1cncn1)c1ccccc1 (stereo not drawn),AC50,[13],60.2 µM (active)
CCOC(=O)C(Cl)Cc1cc(-n2nc(C)n(C(F)F)c2=O)c(F)cc1Cl (stereo not drawn),outcome,[13],inactive
CCCC1COC(Cn2cncn2)(c2ccc(Cl)cc2Cl)O1 (stereo not drawn),AC50,[2],167 µM (active)
same,AC50,[4],39.5 µM (active)
same,outcome,[16],inactive
same,AC50,[17],32.5 µM (active)
same,AC50,[6],67.2 µM (active)
same,AC50,[7],100 µM (active)
same,AC50,[8],3.79 µM (active)
same,outcome,[9],inactive
same,outcome,[10],inactive
same,outcome,[14],inactive
same,outcome,[11],inactive
same,outcome,[12],inactive
same,outcome,[13],inactive
C#CCOS(=O)OC1CCCCC1Oc1ccc(C(C)(C)C)cc1 (stereo not drawn),AC50,[1],16.1 µM (active)
same,AC50,[18],4.55 µM (active)
same,AC50,[4],100 µM (active)
same,outcome,[16],inactive
same,AC50,[5],12.1 µM (active)
same,AC50,[6],27.6 µM (active)
same,AC50,[7],38 µM (active)
same,AC50,[8],7.18 µM (active)
same,outcome,[9],inactive
same,outcome,[14],inactive
same,outcome,[15],inactive
same,outcome,[12],inactive
same,outcome,[13],inactive
